# Experimental data taken from the supplement of paper PMC4466140.
# Columns and labels:
# Test in all cases: SPOT peptide array binding signal intensity (averaged, normalized) (arbitrary units (background-subtracted, floor 0; scale differs between SH3 domains)); higher = stronger binding of the SH3 domain to the peptide
# [1] = target: AgAbp1
# Outline: (§1)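 Cellulose membranes carried synthetic 15-mer peptides with cysteines swapped for serines. These were incubated overnight at 4°C with 10 μg/ml of GST-fused SH3 domains from four yeast species in TBS-based blocking buffer. Binding signal, detected with anti-GST antibody and quantified in Genespotter, is the normalized, background-subtracted spot intensity averaged over replicates, in arbitrary units specific to each domain.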
# [2] = target: AgBbc1
# Outline: as §1
# [3] = target: AgBem1-D1
# Outline: as §1
# [4] = target: AgBzz1-D1
# Outline: as §1
# [5] = target: AgBzz1-D2
# Outline: as §1
# [6] = target: AgCyk3
# Outline: as §1
# [7] = target: AgFus1
# Outline: as §1
# [8] = target: AgHof1
# Outline: as §1
# [9] = target: AgHse1
# Outline: as §1
# [10] = target: AgLsb1
# Outline: as §1
# [11] = target: AgLsb4
# Outline: as §1
# [12] = target: AgMyo5
# Outline: as §1
# [13] = target: AgNbp2
# Outline: as §1
# [14] = target: AgRvs167
# Outline: as §1
# [15] = target: AgSho1
# Outline: as §1
# [16] = target: AgSla1-D1-D2
# Outline: as §1
# [17] = target: AgSla1-D3
# Outline: as §1
# [18] = target: CaAbp1-D1
# Outline: as §1
# [19] = target: CaAbp1-D2
# Outline: as §1
# [20] = target: CaBbc1
# Outline: as §1
# [21] = target: CaBem1-D1
# Outline: as §1
# [22] = target: CaBzz1-D1
# Outline: as §1
# [23] = target: CaBzz1-D2
# Outline: as §1
# [24] = target: CaCyk3
# Outline: as §1
# [25] = target: CaFus1
# Outline: as §1
# [26] = target: CaHof1
# Outline: as §1
# [27] = target: CaHse1
# Outline: as §1
# [28] = target: CaLsb1
# Outline: as §1
# [29] = target: CaLsb4
# Outline: as §1
# [30] = target: CaMyo5
# Outline: as §1
# [31] = target: CaNbp2
# Outline: as §1
# [32] = target: CaRvs167
# Outline: as §1
# [33] = target: CaRvs167-3
# Outline: as §1
# [34] = target: CaSho1
# Outline: as §1
# [35] = target: CaSla1-D1-D2
# Outline: as §1
# [36] = target: CaSla1-D3
# Outline: as §1
# [37] = target: ScAbp1
# Outline: as §1
# [38] = target: ScBbc1
# Outline: as §1
# [39] = target: ScBem1-D1
# Outline: as §1
# [40] = target: ScBzz1-D1
# Outline: as §1
# [41] = target: ScBzz1-D2
# Outline: as §1
# [42] = target: ScCyk3
# Outline: as §1
# [43] = target: ScFus1
# Outline: as §1
# [44] = target: ScHof1
# Outline: as §1
# [45] = target: ScHse1
# Outline: as §1
# [46] = target: ScLsb1
# Outline: as §1
# [47] = target: ScLsb2
# Outline: as §1
# [48] = target: ScLsb3
# Outline: as §1
# [49] = target: ScLsb4
# Outline: as §1
# [50] = target: ScMyo3
# Outline: as §1
# [51] = target: ScMyo5
# Outline: as §1
# [52] = target: ScNbp2
# Outline: as §1
# [53] = target: ScPex13
# Outline: as §1
# [54] = target: ScRvs167
# Outline: as §1
# [55] = target: ScSho1
# Outline: as §1
# [56] = target: ScSla1-D1-D2
# Outline: as §1
# [57] = target: ScSla1-D3
# Outline: as §1
# [58] = target: SpAbp1-D1
# Outline: as §1
# [59] = target: SpBbc1
# Outline: as §1
# [60] = target: SpBzz1-D1
# Outline: as §1
# [61] = target: SpBzz1-D2
# Outline: as §1
# [62] = target: SpCyk3
# Outline: as §1
# [63] = target: SpHof1
# Outline: as §1
# [64] = target: SpHof1-2
# Outline: as §1
# [65] = target: SpHof1-3
# Outline: as §1
# [66] = target: SpHse1
# Outline: as §1
# [67] = target: SpLsb1
# Outline: as §1
# [68] = target: SpLsb4
# Outline: as §1
# [69] = target: SpMyo1
# Outline: as §1
# [70] = target: SpNbp2
# Outline: as §1
# [71] = target: SpPex13
# Outline: as §1
# [72] = target: SpRvs167
# Outline: as §1
# [73] = target: SpSla1-D1-D2
# Outline: as §1
# [74] = target: SpSla1-D3
# Outline: as §1
binder,measurement,setting,value
STKKPRPPVKSKPKH,SPOT peptide array binding signal intensity,[1],553
same,SPOT peptide array binding signal intensity,[2],104
same,SPOT peptide array binding signal intensity,[3],1
same,SPOT peptide array binding signal intensity,[4],72
same,SPOT peptide array binding signal intensity,[5],38
same,SPOT peptide array binding signal intensity,[6],≤ 0
same,SPOT peptide array binding signal intensity,[7],9
same,SPOT peptide array binding signal intensity,[8],1.25
same,SPOT peptide array binding signal intensity,[9],71.5
same,SPOT peptide array binding signal intensity,[10],≤ 0
same,SPOT peptide array binding signal intensity,[11],4
same,SPOT peptide array binding signal intensity,[12],3.25
same,SPOT peptide array binding signal intensity,[13],9
same,SPOT peptide array binding signal intensity,[14],1.83
same,SPOT peptide array binding signal intensity,[15],23
same,SPOT peptide array binding signal intensity,[16],7
same,SPOT peptide array binding signal intensity,[17],≤ 0
same,SPOT peptide array binding signal intensity,[18],1410
same,SPOT peptide array binding signal intensity,[19],1100
same,SPOT peptide array binding signal intensity,[20],292
same,SPOT peptide array binding signal intensity,[21],4
same,SPOT peptide array binding signal intensity,[22],104
same,SPOT peptide array binding signal intensity,[23],104
same,SPOT peptide array binding signal intensity,[24],2
same,SPOT peptide array binding signal intensity,[25],29
same,SPOT peptide array binding signal intensity,[26],1.25
same,SPOT peptide array binding signal intensity,[27],≤ 0
same,SPOT peptide array binding signal intensity,[28],0.5
same,SPOT peptide array binding signal intensity,[29],≤ 0
same,SPOT peptide array binding signal intensity,[30],2.5
same,SPOT peptide array binding signal intensity,[31],21
same,SPOT peptide array binding signal intensity,[32],0.333
same,SPOT peptide array binding signal intensity,[33],6.25
same,SPOT peptide array binding signal intensity,[34],19.5
same,SPOT peptide array binding signal intensity,[35],318
same,SPOT peptide array binding signal intensity,[36],≤ 0
same,SPOT peptide array binding signal intensity,[37],2130
same,SPOT peptide array binding signal intensity,[38],5.5
same,SPOT peptide array binding signal intensity,[39],14
same,SPOT peptide array binding signal intensity,[40],4.5
same,SPOT peptide array binding signal intensity,[41],13
same,SPOT peptide array binding signal intensity,[42],≤ 0
same,SPOT peptide array binding signal intensity,[43],≤ 0
same,SPOT peptide array binding signal intensity,[44],≤ 0
same,SPOT peptide array binding signal intensity,[45],110
same,SPOT peptide array binding signal intensity,[46],0.5
same,SPOT peptide array binding signal intensity,[47],3
same,SPOT peptide array binding signal intensity,[48],153
same,SPOT peptide array binding signal intensity,[49],1
same,SPOT peptide array binding signal intensity,[50],5.5
same,SPOT peptide array binding signal intensity,[51],≤ 0
same,SPOT peptide array binding signal intensity,[52],22
same,SPOT peptide array binding signal intensity,[53],≤ 0
same,SPOT peptide array binding signal intensity,[54],≤ 0
same,SPOT peptide array binding signal intensity,[55],269
same,SPOT peptide array binding signal intensity,[56],34.5
same,SPOT peptide array binding signal intensity,[57],16.8
same,SPOT peptide array binding signal intensity,[58],193
same,SPOT peptide array binding signal intensity,[59],8
same,SPOT peptide array binding signal intensity,[60],47
same,SPOT peptide array binding signal intensity,[61],2
same,SPOT peptide array binding signal intensity,[62],≤ 0
same,SPOT peptide array binding signal intensity,[63],11.8
same,SPOT peptide array binding signal intensity,[64],3.5
same,SPOT peptide array binding signal intensity,[65],274
same,SPOT peptide array binding signal intensity,[66],44.5
same,SPOT peptide array binding signal intensity,[67],383
same,SPOT peptide array binding signal intensity,[68],30
same,SPOT peptide array binding signal intensity,[69],≤ 0
same,SPOT peptide array binding signal intensity,[70],≤ 0
same,SPOT peptide array binding signal intensity,[71],≤ 0
same,SPOT peptide array binding signal intensity,[72],≤ 0
same,SPOT peptide array binding signal intensity,[73],8
same,SPOT peptide array binding signal intensity,[74],≤ 0
SNRRPVPRRPSQPLN,SPOT peptide array binding signal intensity,[61],0.75
same,SPOT peptide array binding signal intensity,[62],6
same,SPOT peptide array binding signal intensity,[63],245
same,SPOT peptide array binding signal intensity,[64],204
same,SPOT peptide array binding signal intensity,[65],302
same,SPOT peptide array binding signal intensity,[66],91.5
same,SPOT peptide array binding signal intensity,[67],96
same,SPOT peptide array binding signal intensity,[68],2870
same,SPOT peptide array binding signal intensity,[69],73.1
same,SPOT peptide array binding signal intensity,[70],21.5
same,SPOT peptide array binding signal intensity,[71],4
same,SPOT peptide array binding signal intensity,[72],1830
same,SPOT peptide array binding signal intensity,[73],21
same,SPOT peptide array binding signal intensity,[74],0.5
MARRRLPDRPPNGIG,SPOT peptide array binding signal intensity,[1],546
same,SPOT peptide array binding signal intensity,[2],428
same,SPOT peptide array binding signal intensity,[3],143
same,SPOT peptide array binding signal intensity,[4],55
same,SPOT peptide array binding signal intensity,[5],95
same,SPOT peptide array binding signal intensity,[6],16
same,SPOT peptide array binding signal intensity,[7],148
same,SPOT peptide array binding signal intensity,[8],112
same,SPOT peptide array binding signal intensity,[9],216
same,SPOT peptide array binding signal intensity,[10],158
same,SPOT peptide array binding signal intensity,[11],2490
same,SPOT peptide array binding signal intensity,[12],≤ 0
same,SPOT peptide array binding signal intensity,[13],410
same,SPOT peptide array binding signal intensity,[14],487
same,SPOT peptide array binding signal intensity,[15],636
same,SPOT peptide array binding signal intensity,[16],179
same,SPOT peptide array binding signal intensity,[17],16.5
same,SPOT peptide array binding signal intensity,[18],1170
same,SPOT peptide array binding signal intensity,[19],788
same,SPOT peptide array binding signal intensity,[20],1100
same,SPOT peptide array binding signal intensity,[21],184
same,SPOT peptide array binding signal intensity,[22],308
same,SPOT peptide array binding signal intensity,[23],102
same,SPOT peptide array binding signal intensity,[24],290
same,SPOT peptide array binding signal intensity,[25],280
same,SPOT peptide array binding signal intensity,[26],5.25
same,SPOT peptide array binding signal intensity,[27],89
same,SPOT peptide array binding signal intensity,[28],6.75
same,SPOT peptide array binding signal intensity,[29],2570
same,SPOT peptide array binding signal intensity,[30],22.5
